Screening results as filed in PubChem.
Tau FP inhib: qHTS for Inhibitors of Tau Fibril Formation, Fluorescence Polarization. Microtubule-associated protein tau (Homo sapiens), P10636. AID 1468, 2008. 0.39% of 280,000 active. Potency, µM (series often up to 57.7 µM), for the others: at the highest dose activity, negative = inhibition, usual class: inhibitors. K18 P301L tau heparin fibrillization, Alexa594 FP, 6 h; note: nearly all actives have a fitted effect of over 55% in size
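K18 P301L tau (15 uM unlabeled/0.24 uM Alexa 594-labeled, final) + compound + heparin 20 uM final; 100 mM NaOAc pH 7; 6 hr 37 C; ThT 30 uM final added, 1 hr RT; FP ex 555/em 632 nm.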
Tau ThT inhib: qHTS for Inhibitors of Tau Fibril Formation, Thioflavin T Binding. Microtubule-associated protein tau (Homo sapiens), P10636. recombinant tau K18 P301L, heparin-induced fibrillization, ThT fluorescence. Potency, µM (doses to about 57.4 µM), for inactives: at the highest dose activity, negative = inhibition, hits mostly inhibitors. 2.1% of 270,000 active; note: nearly all actives have a fitted effect of over 55% in size
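In this qHTS, human K18 P301L tau is incubated with compound and heparin for 6 hr at 37 C, and Thioflavin T fluorescence then reports fibril load.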
KDM4E inh: qHTS Assay for Inhibitors of Human Jumonji Domain Containing 2E (JMJD2E) | Potency, µM (doses to about 57.1 µM), inactives show at the highest dose activity change, negative = inhibition, hits mostly inhibitors | Lysine-specific demethylase 4E (Homo sapiens), B2RXH2 | 1.6% of 230,000 active | JMJD2E catalytic domain, FDH-coupled NADH fluorescence (FDH is formaldehyde dehydrogenase);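 note: 0% = wells with enzyme and -100% = buffer wells without enzyme; nearly all actives have a fitted effect of over 50% in size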
Target sequence (B2RXH2 1-337 limits assumed): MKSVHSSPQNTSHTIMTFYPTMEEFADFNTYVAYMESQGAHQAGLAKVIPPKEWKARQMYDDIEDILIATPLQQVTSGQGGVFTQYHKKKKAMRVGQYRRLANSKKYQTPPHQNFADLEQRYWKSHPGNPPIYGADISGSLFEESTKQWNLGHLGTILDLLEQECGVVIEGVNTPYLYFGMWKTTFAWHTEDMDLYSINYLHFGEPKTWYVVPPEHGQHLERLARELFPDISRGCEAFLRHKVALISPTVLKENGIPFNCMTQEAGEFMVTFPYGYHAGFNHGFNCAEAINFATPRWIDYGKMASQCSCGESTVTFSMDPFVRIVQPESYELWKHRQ
Tau fluor counter: Counterscreen qHTS for Inhibitors of Tau Fibril Formation, Fluorescence Polarization. tau K18 P301L Alexa594 fluorescence, heparin fibrillization. Potency, µM (top dose mostly 57.7 µM), for the others: at the top dose activity change, negative = decrease. 0.93% of 280,000 active; note: nearly all actives have a fitted effect of over 55% in size
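Human tau K18 P301L (15 uM unlabeled, 0.24 uM Alexa 594-labeled) in 100 mM sodium acetate pH 7 with 20 uM heparin, 6 hr at 37 C. ThT 30 uM added, 1 hr ambient; Alexa 594 FP and total fluorescence read at 555/632 nm.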
GoLoco inh red: qHTS Assay for Inhibitors of RGS12 GoLoco Motif Activity (Red Fluorophore). Gai1:RGS12 GoLoco peptide FP, rhodamine, 10 min. 0.44% of 230,000 active. Potency, µM (doses to about 61.6 µM), for the others: at the highest dose activity, negative = inhibition, hits mostly inhibitors; active = well fitted inhibition curve with a large enough effect, not every such curve was filed as active; inactive = no such curve, though single readings can be large or run the other way; note: nearly all actives have a fitted effect of over 30% in size
Target sequence (P63096 whole entry, looked up): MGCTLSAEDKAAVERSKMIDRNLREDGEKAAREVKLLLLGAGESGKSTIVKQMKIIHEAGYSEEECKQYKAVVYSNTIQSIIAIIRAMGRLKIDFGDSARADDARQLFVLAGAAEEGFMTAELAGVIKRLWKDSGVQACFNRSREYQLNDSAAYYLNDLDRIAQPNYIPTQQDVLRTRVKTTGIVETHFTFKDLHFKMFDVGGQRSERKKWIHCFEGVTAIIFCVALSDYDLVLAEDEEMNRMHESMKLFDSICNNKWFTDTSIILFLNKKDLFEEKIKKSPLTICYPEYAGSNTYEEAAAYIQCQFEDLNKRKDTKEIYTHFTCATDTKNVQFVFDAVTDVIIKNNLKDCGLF
An asterisk follows results filed as active; ? = inconclusive; . = no result given; [ ] = remark or other dose. Hits are enriched below; roughly 3.4% of the tested compounds scored in any of these assays. Unless noted, calls come from the whole dose curve; as a rule, active = well fitted curve in the direction sought with a large enough effect; inconclusive = small, poorly fitted or top-dose-only effect, or another doubt; inactive = no such curve, though single readings can be large; an effect the other way counts as inactive or inconclusive. Unless noted, % is set by controls: 0 for no effect and ±100 for the full control effect; potency is the fitted concentration of half-maximal effect.

SMILES	Tau FP inhib	Tau ThT inhib	KDM4E inh	Tau fluor counter	GoLoco inh red
O=C(NCCc1c[nH]c2ccccc12)OCCSS(=O)(=O)O	?	14µM*	?	-15%	9%
COc1ccc(CCNc2nc(SCc3ccccc3Cl)nc3ccccc23)cc1OC	0%	11%	.	-14%	.
COc1ccc(Cl)cc1NC(=S)NCCc1c[nH]c2ccccc12	5%	?	0%	22µM*[quencher]	1%
COc1ccc(C2=C(Nc3ccccc3)c3ccccc3C2=O)cc1	9%	?	-7%	?	12%
CCNC(=S)N/N=C1\C(=O)c2cccc3cccc1c23	8%	?	-2%	-21%	30%
O=C1c2ccccc2C(=O)c2c1ccc(O)c2O	-7%	8.9µM*	14µM*	?	-5%
O=C1NCCCC1C(=O)N/N=C/c1cc([N+](=O)[O-])ccc1O (stereo not drawn)	4%	-14%	10µM*	-2%	3%
COc1ccc(CCNC(=O)c2nc(SCc3ccccc3F)ncc2Cl)cc1OC	-6%	-2%	.	-9%	.
O=C(CSc1nc(Nc2ccccc2)c2ccccc2n1)c1ccc(Cl)cc1	3%	7%	.	3%	.
Oc1ccc(-c2csc(Nc3ncccn3)n2)cc1O	18%	11µM*	28µM*	?	11%
CN(C)Cc1cc(O)c(O)c(CN(C)C)c1	.	.	.	.	-35%[14.2 µM]
COc1ccc2c(c1)Cc1sc(NC(=O)c3ccccc3)nc1-2	-8%	?	?	?	4%
O=[N+]([O-])c1ccc(O)c(C2=NNC(c3ccccc3F)C2)c1 (stereo not drawn)	6%	16µM*	-14%	-26%	13%
CC(C)C(=O)N(c1cc2sc(=O)oc2c2ccccc12)S(=O)(=O)c1cccs1	?	16µM*	10µM*	?	-15%
O=Nc1c(-c2cccc([N+](=O)[O-])c2)nc2ncccn12	6.3µM*	4µM*	?	-29%	-20%
Cc1ccc(CNC(=O)CSc2ncc3c(n2)-c2cc(Cl)ccc2N(C)S3(=O)=O)cc1	-17%	-3%	.	-18%	.
CCOC(=O)c1c(-c2ccccc2)csc1NC(=O)c1nc(SCC)ncc1Cl	-15%	-15%	.	-22%	.
COc1ccc(-n2c(=O)c3c4c(sc3n(Cc3c(F)cccc3Cl)c2=O)CN(C(C)=O)CC4)cc1OC	2%	0%	.	3%	.
Oc1c(/C=N/c2ccccn2)sc2ccccc12	?	5.6µM*	?	2.8µM*[fluorescent]	211%
Oc1ccc(N=Nc2n[nH]c(-c3ccc(Br)cc3)n2)cc1	-15%	2.2µM*	-1%	?	9%
COc1ccc2c(c1)c1c(c(=O)n(-c3ccc(F)c(Cl)c3)c(=O)n1Cc1ccccc1C)n2C	2%	7%	.	7%	.
CC(C)c1ccc(NC(=O)c2ccc(F)c(S(=O)(=O)N3CCCC3)c2)cc1	-11%	?	.	-9%	.
CCc1ccc(CNc2ccc(O)cc2)cc1	7.1µM*	3.2µM*	2%	?	14µM*
Cc1ccc(NC2=C(Cl)C(=O)c3ccccc3C2=O)cc1	?	2.2µM*	2%	?	.
COc1ccc(NC(=O)CSc2nc(-c3ccccc3)[nH]c2-c2ccccc2)cc1OC	2%	?	.	16µM*[quencher]	.
SMILES	Tau FP inhib	Tau ThT inhib	KDM4E inh	Tau fluor counter	GoLoco inh red
COc1cc(OC)c(N(C)C(=O)Cn2ncc3c([nH]c4ccccc43)c2=O)cc1Cl	-7%	-16%	.	-18%	.
COc1ccc(-c2oc(NC(=O)c3ccc(C)cc3)c(C#N)c2-c2ccc(OC)cc2)cc1	10%	-10%	-16%	?	6%
N#CC1(C#N)C2=C(CCCC2)NC(c2ccccc2)C1(C#N)C#N (stereo not drawn)	?	25µM*	?	?	52%
N#Cc1c(N)nc(N2CCCC2)c(C#N)c1-c1ccc(Cl)cc1	?	4%	?	-6%	7%
CC1=C(C)/C(=N\OS(=O)(=O)c2ccccc2)C=CC1=O	16µM*	13µM*	7%	?	-8%
Cc1nn(C)cc1/C=N/NC(=O)Cn1nccc1C	5%	7%	-3%	0%	2%
Cc1ccc(C(=O)Nc2c(C(=O)NCc3ccc(Cl)cc3)sc3nc(C)cc(C)c23)cc1	-8%	-1%	.	-15%	.
COCCN=c1scc(-c2cc(OC)ccc2OC)n1/N=C/c1c[nH]c2ccccc12	-10%	?	?	7.9µM*[quencher]	9%
COc1ccc2ccc3c(c2c1)N=CC1(O3)N(C)c2ccccc2C1(C)C (stereo not drawn)	22µM*	10µM*	14µM*	?	-20%
Cc1cccc(C)c1-n1ncc(C(=O)O)c1C1CCN(C(=O)OC(C)(C)C)CC1	-8%	-7%	.	-4%	.
O=C(N/N=C\c1ccc([N+](=O)[O-])o1)C1COc2ccccc2O1 (stereo not drawn)	2%	?	7%	-8%	0%
Cc1ccc(NC(=O)c2ccc(NCCc3ccccc3)c([N+](=O)[O-])c2)cc1F	-12%	?	3%	?	2%
COc1cc(NC(=O)c2csc(N)n2)cc(C(=O)Nc2cccc(C(F)(F)F)c2)c1	?	?	-27%	?	8%
COc1cc(/C=N/Nc2nncn2N)ccc1OCc1c(C)no[n+]1[O-]	?	?	0.5µM*	-19%	8%
CCC1CCCCN1C(=O)CSc1nc(-c2ccc(OC)cc2)cc(C(F)(F)F)n1 (stereo not drawn)	10%	?	.	-14%	.
O=C(/C=C/c1ccc(O)c(O)c1)NC(=O)c1ccccc1O	9%	?	14µM*	-29%	-3%
CC(C)c1ccc(N2C(=O)CC(Sc3ncn[nH]3)C2=O)cc1 (stereo not drawn)	-7%	-16%	1.6µM*	-9%	14%
COc1ccc(/C=N/NC(=O)c2nn(-c3ccc(C)c(C)c3)c(=O)c3ccccc23)cc1	-1%	-20%	?	-19%	2%
O=C(N/N=C/c1ccc(OCc2ccccc2)cc1)c1ccco1	-11%	?	0%	-8%	6%
Fc1ccc2[nH]c3c(c2c1)CN(C(=S)NCc1ccccc1)CC3	?	?	-17%	16µM*[quencher]	-16%
CCCCN1C(=O)/C(=C/C=C2\N(C)c3ccccc3C2(C)C)SC1=S	?	6.3µM*	-2%	-11%	-46%
